Several values for one entry are separate records, joined by “and”; a condition that tells them apart may be missing. Equal entries are not always repeated. Hit rate of the full screen: of about 5,500 compounds, about 2,000 (36%) were called active. About 18% were inconclusive and are not listed. No stated cut-off is given here; in the data, active means normalized growth mostly below about 0.91 (no sharp cut-off); inconclusive means no clear call, values can overlap the other calls; inactive means mostly above about 0.92. The list shows a part of the results.
Assay: chemical genetic growth profiling, strain panel (AID 1159580);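 further: tested at 20 µM; growth read once vehicle control cultures reached saturation at 30 °C; 1 = growth at the plate median or of vehicle wells; lower values mean less growth of the strain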
Settings: S. cerevisiae deletion strains, growth OD

Measured: normalized growth

CC(N)CCCC(C)(C)O (centres undefined)
inactive: locus YAL013W, strain DEP1, active compounds read low 0.998 | locus YAL021C, strain ccr4, active compounds read low 0.973 | locus YAL026C, strain drs2, active compounds read low 0.993 | locus YAL030W, strain snc1, active compounds read low 0.989 | locus YBL061C, strain skt5, active compounds read low 0.98 | locus YBR009C, strain hhf1, active compounds read low 1.01 | locus YBR021W, strain FUR4, active compounds read low 1.02 | locus YBR023C, strain chs3, active compounds read low 0.98 | locus YBR171W, strain sec66, active compounds read low 0.964 | locus YBR229C, strain ROT2, active compounds read low 1.01 | locus YBR231C, strain swc5, active compounds read low 0.976 | locus YBR279W, strain paf1, active compounds read low 0.984 | locus YCL011C, strain gbp2, active compounds read low 0.969 | locus YCL016C, strain dcc1, active compounds read low 0.989 | locus YCL029C, strain bik1, active compounds read low 1 | locus YCL061C, strain MRC1, active compounds read low 0.971 | locus YCL069W, strain vba3, active compounds read low 0.979 | locus YCR088W, strain abp1, active compounds read low 0.973 | locus YDL005C, strain med2, active compounds read low 0.983 | locus YDL035C, strain GPR1, active compounds read low 1.02 | locus YDL040C, strain nat1, active compounds read low 0.984 | locus YDL074C, strain BRE1, active compounds read low 0.979 | locus YDL101C, strain DUN1, active compounds read low 0.994 | locus YDL134C, strain PPH21, active compounds read low 1.02 | locus YDL185W, strain tfp1, active compounds read low 1.01 | locus YDL192W, strain arf1, active compounds read low 1.01 | locus YDR001C, strain nth1, active compounds read low 0.973 | locus YDR069C, strain doa4, active compounds read low 0.981 | locus YDR101C, strain arx1, active compounds read low 0.976 | locus YDR137W, strain rgp1, active compounds read low 1.01 | locus YDR159W, strain sac3, active compounds read low 0.975 | locus YDR162C, strain NBP2, active compounds read low 1.01 | locus YDR195W, strain ref2 0.904 | locus YDR297W, strain sur2, active compounds read low 0.975 | locus YDR318W, strain mcm21, active compounds read low 1.01 | locus YDR334W, strain swr1, active compounds read low 0.93 | locus YDR335W, strain msn5, active compounds read low 0.985 | locus YDR388W, active compounds read low 1.01 | locus YDR392W, strain spt3, active compounds read low 0.905 | locus YDR502C, strain sam2, active compounds read low 0.996 | locus YEL003W, strain gim4, active compounds read low 0.97 | locus YEL037C, strain rad23, active compounds read low 0.977 | locus YEL061C, strain CIN8 (second series), active compounds read low 0.977 | locus YEL061C, strain CIN8, active compounds read low 0.994 | locus YER015W, strain faa2, active compounds read low 0.982 | locus YER016W, strain bim1, active compounds read low 0.98 | locus YER110C, active compounds read low 1.02 | locus YER111C, strain swi4, active compounds read low 0.987 | locus YER155C, strain BEM2 (second series), active compounds read low 0.972 | locus YER155C, strain BEM2, active compounds read low 1 | locus YER167W, strain BCK2, active compounds read low 1.01 | locus YFR010W, strain ubp6, active compounds read low 0.978 | locus YGL078C, strain dbp3, active compounds read low 1.01 | locus YGL086W, strain mad1, active compounds read low 0.998 | locus YGL167C, strain pmr1, active compounds read low 0.979 | locus YGL173C, strain kem1, active compounds read low 0.983 | locus YGL227W, strain vid30, active compounds read low 0.981 | locus YGL240W, strain doc1, active compounds read low 0.979 | locus YGL248W, strain PDE1, active compounds read low 1 | locus YGL253W, strain hxk2, active compounds read low 0.977 | locus YGR135W, strain pre9, active compounds read low 1.04 | locus YGR229C, strain SMI1, active compounds read low 0.99 | locus YGR252W, strain gcn5, active compounds read low 1.01 | locus YHR013C, strain ard1, active compounds read low 0.959 | locus YHR027C, strain rpn1, active compounds read low 0.969 | locus YHR030C, strain SLT2, active compounds read low 1.01 and 1.08 | locus YHR079C, strain IRE1 (second series), active compounds read low 1.01 | locus YHR079C, strain IRE1, active compounds read low 1.08 | locus YHR094C, strain hxt1, active compounds read low 1 | locus YHR129C, strain ARP1, active compounds read low 1.01 | locus YHR142W, strain chs7, active compounds read low 0.954 | locus YHR200W, strain rpn10, active compounds read low 1.01 | locus YIL066C, strain RNR3, active compounds read low 0.998 | locus YIL073C, strain SPO22, active compounds read low 1.05 | locus YIL125W, strain kgd1, active compounds read low 1 | locus YIR030C, strain dcg1, active compounds read low 1.01 | locus YJL092W, strain hpr5, active compounds read low 0.966 | locus YJL095W, strain BCK1 (second series), active compounds read low 0.977 | locus YJL095W, strain BCK1, active compounds read low 0.972 and 1.1 | locus YJL115W, strain asf1, active compounds read low 0.939 | locus YJL129C, strain trk1, active compounds read low 0.975 | locus YJL134W, strain LCB3, active compounds read low 1.01 | locus YJL154C, strain vps35, active compounds read low 0.978 | locus YJL164C, strain tpk1, active compounds read low 1.01 | locus YJL166W, strain qcr8, active compounds read low 0.987 | locus YJL168C, strain set2, active compounds read low 0.997 | locus YJL187C, strain SWE1 (second series), active compounds read low 0.974 | locus YJL187C, strain SWE1, active compounds read low 0.994 | locus YJR043C, strain POL32, active compounds read low 0.989
